Source: PubChem BioAssay (National Center for Advancing Translational Sciences (NCATS))
RECQ1 inh = qHTS Assay for Inhibitors of RecQ-Like Dna Helicase 1 (RECQ1); ATP-dependent DNA helicase Q1 (Homo sapiens), P46063; RECQ1 DNA unwinding, red fluorescence kinetic read; Potency, µM (series often up to 57.3 µM), inactives show at the top dose activity, negative = inhibition, usual class: inhibitors; 240,000 compounds, 0.54% hits; AID 2549, 2010;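 also: plate controls were vehicle for no effect and no enzyme for full effect; nearly all actives have a fitted effect of over 30% in size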
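RECQ1T1 50 nM; forked duplex (20 bp + 30-nt ss tails) 200 nM, ATP 2 mM final; pH 8.0, 2 mM MgCl2, 2.5 ug/ml poly(dI-dC); 15 min compound preincubation; discontinuous kinetic read over 2 h at RT.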
FEN1 inh = qHTS Assay for the Inhibitors of Human Flap endonuclease 1 (FEN1); P39748; Recombinant FEN1 flap cleavage, fluorescence, 15 min; Potency, µM (titrated, usually from 114 µM), for inactives: at the highest dose activity change, negative = inhibition, hits mostly inhibitors; 390,000 compounds, 0.35% hits; AID 588795, 2011; also: nearly all actives have a fitted effect of over 65% in size
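Read-out was taken twice, immediately and after 15 min, following addition of 50 nM substrate to 10 nM FEN1 that had sat with test compound for 15 min at room temperature. Curves came from a four-parameter Hill model.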
WRN inhibitor = qHTS for Inhibitors of WRN Helicase; Bifunctional 3'-5' exonuclease/ATP-dependent helicase WRN (Homo sapiens), Q14191; WRN helicase unwinding, fluorescent forked duplex, kinetic; Potency, µM (series often up to 114 µM), inactives show at the highest dose activity change, negative = inhibition, usual class: inhibitors; 360,000 compounds, 0.46% hits; AID 651768, 2012; also: nearly all actives have a fitted effect of over 55% in size
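Kinetic fluorescence helicase assay: unwinding of a quenched forked DNA duplex (100 nM final) with 2 mM ATP final raises red fluorescence (525/598 nm). Compounds sat 15 min at room temperature with 20 nM WRN beforehand.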
L3MBTL1 block = qHTS Assay for the Inhibitors of L3MBTL1. AlphaScreen L3MBTL1–H3K9me1 peptide binding. Lethal(3)malignant brain tumor-like protein 1 (Homo sapiens), Q9Y468. AID 485360, 2010. Potency, µM (doses to about 57.1 µM), inactives show at the top dose activity, negative = inhibition, actives largely listed as inhibitors. 230,000 compounds, 0.66% hits; also: nearly all actives have a fitted effect of over 60% in size
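AlphaScreen proximity signal between nickel-chelate acceptor and streptavidin donor beads (final 10 ug/mL) reports binding of 50 nM L3MBTL1 to 75 nM biotin-H3 K9me1 peptide; complex incubated with compounds 30 min at room temperature; cefsulodin titration as control.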
APEX1 inh = qHTS Assay for Inhibitors of the Human Apurinic/apyrimidinic Endonuclease 1 (APE1); recombinant APE1, TAMRA/BHQ-2 abasic DNA cleavage fluorescence; Potency, µM (top dose mostly 65.8 µM), for the others: at the highest dose activity change, negative = inhibition, most hits filed as inhibitors; 350,000 compounds, 0.35% hits; AID 2517, 2012;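 also: plate controls were vehicle for no effect and reference inhibitor for full effect; nearly all actives have a fitted effect of over 55% in size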
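Step 1: APE1 (0.75 nM) with compound, 15 min RT. Step 2: add 50 nM fluorophore/quencher THF duplex. Step 3: three fluorescence reads 60 s apart (525/598 nm); read 3 minus read 1 = reaction progress.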
BLM helicase inh = qHTS Assay for Inhibitors of Bloom's syndrome helicase (BLM) | RecQ-like DNA helicase BLM (Homo sapiens), P54132 | recombinant BLM DNA unwinding, fluorescence dequenching | Potency, µM (top dose mostly 56.1 µM), inactives show top-dose activity change, negative = inhibition, actives largely listed as inhibitors | 350,000 compounds, 0.2% hits | AID 2528, 2010;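 also: plate controls were vehicle for no effect and no enzyme for full effect; nearly all actives have a fitted effect of over 35% in size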
* marks the source's active call; other numbers are inactive results; i = inactive; ? = inconclusive; . = no result given; ! = not active in a repeat; [ ] = another dose, or the depositor's remark. This is a sample that favours compounds with a hit; in the whole collection about 1% have one here. Calls follow the shape of the dose curve; as a rule, active = well fitted curve in the direction sought with a large enough effect; inconclusive = small, poorly fitted or top-dose-only effect, or another doubt; inactive = no such curve, though single readings can be large; an effect the other way counts as inactive or inconclusive. Unless noted, % is scaled to controls: 0 for no effect and ±100 for the full control effect; potency is read from the fitted curve at half-maximal effect.

SMILES | RECQ1 inh | FEN1 inh | WRN inhibitor | L3MBTL1 block | APEX1 inh | BLM helicase inh
O=C(O)C1C2CCC(O2)C1C(=O)Nc1cccc(Cl)c1 (stereo not given) | . | -5% | 6% | 3% | 6% | -3%
CCN(CC)C(=O)CSc1nc2ccccc2c(=O)n1-c1cccc(OC)c1 | 15% | 5% | -5% | . | -1% | -2%
Cc1coc2c(C)c3oc(=O)c(CCC(=O)N[C@@H](C)C(=O)N[C@@H](Cc4ccccc4)C(=O)O)c(C)c3cc12 | . | -2% | -18% | . | 13µM* | -6%
O=C1/C(=C/c2cccs2)SC(=S)N1NS(=O)(=O)c1ccccc1 | 11% | 2% | -14% | -14% | -5% | -8%
O=[N+]([O-])c1ccc(Nc2nc(Cl)nc(NCCO)n2)cc1 | 0% | 2% | -8% | 10% | 9% | 0%
CCN(CC)S(=O)(=O)c1cccc(C(=O)N/N=C/c2ccc(O)c(O)c2O)c1 | ? | ? | 25µM* | ? | -15% | -22%
CCN1C(=O)[C@H]2[C@H]3[C@H](O)[C@H](O)CC(=O)[C@@H]3CC[C@H]2C1=O | . | 1% | . | . | . | .
CCc1c(C)nc2nncn2c1Nc1ccc(Cl)cc1 | . | -5% | . | . | . | 3%
C(#Cc1ccccc1)C[N+]1(CC#Cc2ccccc2)CCCC1 | -3% | 1% | 1% | 7% | -2% | 4%
CC1=CC(=O)c2ccccc2C1=O | -12% | 1% | 7% | -18% | -3% | 18µM*!
CCCn1c(N)c(N(CCOC)C(=O)c2cc(-c3ccco3)nc3ccccc23)c(=O)[nH]c1=O | . | -10% | -10% | . | -4% | -15%
COc1cccc(-c2nc(SCC(=O)Nc3nc(-c4ccccc4)c(C)s3)[nH]c(=O)c2C#N)c1 | 17% | 0% | -34% | -26% | 18% | -6%
COc1ccc(-c2cnnc(N/N=C/c3ccc(O)cc3)n2)cc1 | -2% | -8% | -2%[57.1 µM] | 0% | 1% | -4%
COc1cccc(-c2csc(N3CCC(C(N)=O)CC3)n2)c1 | . | . | . | . | 19% | .
COc1ccccc1[C@@]1(C)ON(c2ccccc2C(F)(F)F)C1=O | . | -5% | -4% | 19% | 23% | .
COc1ccc(/C=N/Nc2nc(-c3cccnc3)nc3ccccc23)cc1OC | 20µM* | ? | -21% | 5% | -6% | 3%
O=Nc1c(-c2c(O)[nH]c3cc(Br)ccc23)[nH]c2ccccc12 | 28µM* | -1% | -14% | . | -11% | -16%
COc1cc([C@@H]2c3cc4c(cc3C(O[C@@H]3O[C@@H]5COC(c6cccs6)O[C@H]5[C@H](O)[C@H]3O)C3COC(=O)[C@@H]32)OCO4)cc(OC)c1O (stereo not given in full) | . | . | . | . | -1% | .
Cc1ccc(Cl)cc1N1CCN(C(=O)c2ccc(CS(=O)c3ccccc3)o2)CC1 (stereo not given) | . | -1% | . | . | . | 2%
Cc1onc(-c2ccccc2)c1C(=O)Nc1nnc(COc2ccc(Cl)cc2)s1 | -15% | -1% | 56µM* | -2% | 16% | -7%
OC1c2ccccc2N=C2CCCN21 (stereo not given) | 11% | . | . | . | -3% | 3%
COC1=C(Br)C(=O)c2ncccc2C1=O | . | ? | 10µM* | . | . | .
Cc1ccc(S(=O)c2ccc([N+](=O)[O-])c3nonc23)cc1 (stereo not given) | . | . | 79µM* | . | . | .
COc1ccc(-c2nnc(Nc3ccc(S(=O)(=O)Nc4nccs4)cc3)c3ccccc23)cc1 | ? | ? | 50µM* | . | ? | ?
O=C(c1cc(-c2ccco2)nn1-c1cccc(Cl)c1)N1CCCCC1 | ? | 12% | 56µM* | -26% | -7% | -23%
CN(C)c1ccc2cc(S(=O)(=O)O)cc(O)c2c1 | . | 50µM* | ? | . | . | .
CC(=O)N1CCN(CC(=O)Nc2ccccc2Sc2ccc(Cl)cc2)CC1 | -5% | 13% | 9% | 5% | 3% | -1%
Cc1ccc(NCc2ccc(O)c3ncccc23)cc1 | -10% | -14% | -27% | -25% | 8% | -5%
